# Measurements from PubChem BioAssay (EPA / NIEHS).
# Inconclusive results are not listed. The source made the active and inactive calls. How the source made its calls: active means hit-call score of the fitted dose curve at least 0.9, where 1 is the maximum; inconclusive means response in the unintended direction; inactive means score below 0.9.
# Read-out: xenobiotic metabolism (CYP1A1), CYP1A1 (gene 1543)
# Assay: CLD_CYP1A1_48hr: CellzDirect (CLD) Gene Expression Assay for xenobiotic metabolism (CYP1A1) at 48 hours (AID 2283705)
# Method: CLD_48hr is a cell-based, multiplexed-readout assay that uses hepatocyte, a human liver primary cell, with measurements taken at 48 hours after chemical dosing in a 96-well plate.CLD_CYP1A1_48hr is one of 16 assay component(s) measured or calculated from the CLD_48hr assay. It is designed to make measurements of mRNA induction, a form of inducible reporter, as detected with chemiluminescence signals by Quantitative Nuclease Protection Assay (qNPA) technology.Data from the assay component CLD_CYP1A1_48hr was analyzed at the endpoint, CLD_CYP1A1_48hr, in the positive analysis fitting direction relative to DMSO as the negative control and baseline of activity. Using a type of inducible reporter, gain-of-signal activity can be used to understand changes in the reporter gene as they relate to the gene CYP1A1. Furthermore, this assay endpoint can be referred to as a primary readout. To generalize the intended target to other relatable targets, this assay endpoint is annotated to the cyp intended target family, where subfamily is xenobiotic metabolism.
# Human hepatocyte cultures were treated daily for two consecutive days with fresh dosing solutions containing appropriate concentrations of the 320 ToxCast chemicals (chemical identities were blinded to CellzDirect and other ToxCast collaborators), vehicle control (0.2% DMSO), and positive control inducers as summarized in Table 1. Due to the large number of treatment groups and chemicals examined, the ToxCast chemicals were divided into two groups (spanning two independent cultures of hepatocytes from separate donor preparations (Hu778: ToxCast plates 1 and 2; Hu776: ToxCast plates 3 and 4). Each preparation of human hepatocyte cultures was treated with respective vehicle control, medium only control, set of six positive controls/reference chemicals for the five hepatic receptor pathways, and a subset of eight of the ToxCast chemicals (indoxacarb, pyrithiobac-sodium, norflurazon, cyhalofop-butyl, methomyl, thiram, acetochlor, and propiconazole). These replicate data, coupled with internal replicates designed within the blinded ToxCast chemical library, provided additional data to evaluate interindividual differences between hepatocyte preparations and their potential impact on chemical profiles.Cell morphology and integrity were evaluated using phase-contrast microscopy as an indicator of hepatocyte cell health (Tyson & Green, 1987). Cultures for each treatment group (i.e., media, vehicle [0.2% DMSO], positive control inducers [multiple concentrations], and the ToxCast chemicals [multiple concentrations]) were observed and cell morphology was assessed relative to vehicle control cultures at each harvest time point (0, 6, 24, or 48 h). […] Images were evaluated at the conclusion of the study to assess changes in cell integrity and account for the effects of chemical exposure on uncharacteristic changes in concentration-dependent gene expression profiles. The results from these determinations of apparent cytotoxicity were annotated (yes/no) alongside the corresponding qNPA data for reference.At the conclusion of each treatment period, hepatocyte cultures (96-well) were washed with 1 volume of HBSS, lysed by addition of 25 ul ArrayPlate lysis buffer (HTG, Tucson, AZ), and 70 ul/well of Denaturation Oil, denatured by incubation at 95C for 10 min, and frozen at approximately -70C until analysis by nuclease protection assay (qNPA) (Roberts et al., 2007). For qNPA analysis, cell lysates were thawed at 50C for approximately 30 min, qNPA probes were added, and samples were incubated at 95C for 10 min to begin the detection process by denaturing the target RNA, dissociating the duplexes and secondary structure hybridization. At the conclusion of the hybridization period, S1 nuclease reagent was added to each sample to digest all nonprotected nucleotides at 50C for 60-90 min. […]
SMILES,AC50,outcome
COC(=O)c1ccc(I)cc1S(=O)(=O)NC(=O)Nc1nc(C)nc(OC)n1,20 µM (active),
CCOC(=O)[C@H](C)Oc1ccc(Oc2nc3ccc(Cl)cc3o2)cc1,,inactive
CCOC(=O)C(C)Oc1ccc(Oc2nc3ccc(Cl)cc3o2)cc1 (stereo not drawn),,inactive
CCN(Cc1c(F)cccc1Cl)c1c([N+](=O)[O-])cc(C(F)(F)F)cc1[N+](=O)[O-],1.22 µM (active),
CCOC(=O)COc1cc(-n2ncc(C(F)(F)F)c(C)c2=O)c(F)cc1Cl,,inactive
COC(=O)c1c(Cl)nn(C)c1S(=O)(=O)NC(=O)Nc1nc(OC)cc(OC)n1,,inactive
CSC(=O)c1cccc2nnsc12,,inactive
CCCCC(CC)CN1C(=O)C2C3C=CC(C3)C2C1=O (stereo not drawn),33.7 µM (active),
CC(C)(c1ccc(O)cc1)c1ccc(O)cc1,,inactive
CCCCOC(=O)[C@@H](C)Oc1ccc(Oc2ccc(C(F)(F)F)cn2)cc1,,inactive
COCCO,,inactive
CN(C)C(=O)Nc1ccc(Cl)c(Cl)c1,12.4 µM (active),
S=C([S-])NCCNC(=S)[S-].[Mn+2],3.58 µM (active),
COC(=O)c1ccc(CNS(C)(=O)=O)cc1S(=O)(=O)NC(=O)Nc1nc(OC)cc(OC)n1,,inactive
OB(O)O,,inactive
CC(C)(C)[C@@H](O)[C@@H](Cc1ccc(Cl)cc1)n1cncn1,3.97 µM (active),
COC(=O)c1cccc(C)c1S(=O)(=O)NC(=O)Nc1nc(OCC(F)(F)F)nc(N(C)C)n1,8.53 µM (active),
CCNc1nc(N)nc(Cl)n1,,inactive
CCC(C)OC(=O)N1CCCCC1CCO (stereo not drawn),,inactive

SMILES,AC50,outcome
COC(=O)CSc1cc(N=c2sc(=O)n3n2CCCC3)c(F)cc1Cl,,inactive
COC(=O)c1ccccc1C(=O)O,,inactive
CCCCC(CC)COC(=O)c1ccccc1C(=O)O (stereo not drawn),,inactive
O=C(Nc1ccc([N+](=O)[O-])cc1Cl)c1cc(Cl)ccc1O,3.55 µM (active),
CCCCCOC(=O)COc1cc(N2C(=O)C3=C(CCCC3)C2=O)c(F)cc1Cl,,inactive
S=C(S)NCCNC(=S)S.[Mn+2].[S-]C([S-])=NCCN=C([S-])[S-].[Zn+2],0.252 µM (active),
c1ccc(Nc2ccccc2)cc1,,inactive
CCCOC(=O)NCCCN(C)C,,inactive
CC1(C)C(C=C(Cl)Cl)C1C(=O)OCc1cccc(Oc2ccccc2)c1 (stereo not drawn),,inactive
N#CSCSc1nc2ccccc2s1,7.52 µM (active),
CCCN(CCC)c1c([N+](=O)[O-])cc(C(F)(F)F)c(N)c1[N+](=O)[O-],5.19 µM (active),
Cc1nn(C)c(Oc2ccccc2)c1C=NOCc1ccc(C(=O)OC(C)(C)C)cc1,,inactive
O=C(O)C1(C(=O)Nc2ccc(Cl)cc2Cl)CC1,,inactive
c1ccc2[nH]c(-c3cscn3)nc2c1,0.781 µM (active),
CCCCOCCOCCOCc1cc2c(cc1CCC)OCO2,12 µM (active),
C=CCOC(Cn1ccnc1)c1ccc(Cl)cc1Cl (stereo not drawn),3.84 µM (active),
CCC(O)=C1C(=O)CC(C(=O)O)CC1=O (stereo not drawn),,inactive
CCOC(=O)NCCOc1ccc(Oc2ccccc2)cc1,,inactive
COC(=O)c1ccccc1S(=O)(=O)NC(=O)Nc1nc(OC(F)F)cc(OC(F)F)n1,,inactive
